SW480 rereplic: induces DNA re-replication in SW480 colon adenocarcinoma cells. SW480 DNA re-replication, Hoechst DNA content imaging, 48 h. Potency, µM (series often up to 46.1 µM), most hits filed as activators. 340,000 compounds, 1.8% hits; also: nearly all actives have a fitted effect of over 55% in size
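Cells (250 per well) received 23 nL compound or DMSO by pin tool and were kept 48 hr at 37 C, 5% CO2. Nuclei were then stained with Hoechst for 40 min and scanned for DNA content.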
RORgamma inh: blocks mouse ROR gamma transcriptional activity. P51450. Drosophila S2 Gal4-RORgamma UAS-luciferase reporter, 20 h. Potency, µM (series often up to 53.6 µM), usual class: inhibitors. 310,000 compounds, 5.4% hits. AID 2551; also: nearly all actives have a fitted effect of over 60% in size
Target sequence (P51450 whole entry, looked up, the tested form may be a part): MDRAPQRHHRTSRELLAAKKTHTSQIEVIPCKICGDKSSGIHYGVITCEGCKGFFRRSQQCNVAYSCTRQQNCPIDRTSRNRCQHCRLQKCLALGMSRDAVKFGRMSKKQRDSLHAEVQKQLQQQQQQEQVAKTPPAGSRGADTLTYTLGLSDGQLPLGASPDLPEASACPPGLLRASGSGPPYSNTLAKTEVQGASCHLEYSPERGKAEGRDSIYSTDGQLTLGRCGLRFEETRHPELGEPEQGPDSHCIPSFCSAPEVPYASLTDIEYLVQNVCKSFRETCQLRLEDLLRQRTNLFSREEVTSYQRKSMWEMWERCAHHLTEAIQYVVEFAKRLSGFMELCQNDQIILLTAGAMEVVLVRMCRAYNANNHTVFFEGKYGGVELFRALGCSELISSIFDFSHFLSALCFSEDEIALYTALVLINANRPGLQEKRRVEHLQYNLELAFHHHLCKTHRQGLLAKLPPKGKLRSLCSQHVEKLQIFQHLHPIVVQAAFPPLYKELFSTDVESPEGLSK
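Luciferase reporter read in Schneider cells carrying Gal4-RORγ (mouse) and UAS-Photinus luciferase; cells given compound 1 h before 700 uM copper sulfate induction, then incubated 20 h at ambient temperature.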
Gal4-VP16 FLuc: counter-screen for ROR gamma inhibitors: Gal4-VP16 reporter | Drosophila S2 Gal4-VP16 UAS-luciferase, luminescence, 20 h | Potency, µM (doses to about 53.6 µM), hits mostly inhibitors | 310,000 compounds, 3.5% hits | AID 2546;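 also: Gal4-VP16 expression switched on by copper sulfate through the metallothionein promoter; nearly all actives have a fitted effect of over 50% in size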
MCF10A rerep: inducers of DNA re-replication in MCF 10A breast cells | MCF 10A DNA re-replication, Hoechst nuclear intensity, 48 h | 350,000 compounds, 2.9% hits | AID 624296 | Potency, µM (series often up to 46.1 µM), usual class: activators; also: nearly all actives have a fitted effect of over 50% in size
ELG1 DNA repair: ELG1-dependent DNA repair inhibition; HEK293T ELG1-luciferase reporter, luminescence, 16 h; DNA damage induced by 5-fluorouridine; Potency, µM (top dose mostly 46.1 µM), hits mostly inhibitors; 330,000 compounds, 2.3% hits; AID 504467; also: nearly all actives have a fitted effect of over 55% in size
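DMSO vehicle served as the neutral condition. Each well held 2,000 cells given 5-fluorouridine plus compound; after 16 hr at 37 °C/5% CO2, ONE-Glo was added and luciferase measured 30 min later.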
Numbers stand for hits; n = inactive; u = inconclusive; x = no result shown; ! = not confirmed by another sample; [ ] = another dose, or the depositor's remark. Only some compounds are listed: those with a hit (about 10% of all), similar ones and a draw of the others. Calls follow the shape of the dose curve; as a rule, active = well fitted curve in the direction sought with a large enough effect; inconclusive = small, poorly fitted or top-dose-only effect, or another doubt; inactive = no such curve, though single readings can be large; an effect the other way counts as inactive or inconclusive.

SMILES	SW480 rereplic	RORgamma inh	Gal4-VP16 FLuc	MCF10A rerep	ELG1 DNA repair
CCN1C=C(C(=O)c2ccccc2)C(=O)CC1	n	x	x	n	x
O=C(NCc1ccccc1)C(c1ccccc1)N(Cc1ccc2c(c1)OCO2)C(=O)Cc1cccs1 (centres undefined)	n	u	n	u	16µM
Cc1ccc(C(C)C)c(OCC(O)CN2CCc3ccccc3C2)c1 (centres undefined)	u	n	22µM	u	n
CC(=O)c1sc(-c2ccccc2)cc1NS(=O)(=O)c1ccccc1	n	n	n	n	n
CCOc1ccc(C(=O)CC(C(=O)O)N2CCN(Cc3ccccc3)CC2)cc1 (centres undefined)	n	x	x	16µM	n
Cc1cc(C)n(/C(=C/N(C)C)C(=O)c2ccccc2)n1	n	n	n	n	n
CC1CCCCN1C(=O)Cn1c(=O)oc2cc(S(=O)(=O)N3CCCC3)ccc21 (centres undefined)	n	2.5µM	n	n	n
COc1ccccc1Nc1nc(-c2sc(NC(=O)CC(C)C)nc2C)cs1	u	n	n	n	u
CC(=O)c1ccc(-n2ccc(=O)cc2)cc1	n	n	n	n	n
CN(C)c1ccc(-c2sc(Nc3ccccc3)n[n+]2-c2ccc(F)cc2)cc1	n	14µM	n	n	u
O=C(NN=Cc1c(O)ccc2ccccc12)c1ccc2c(c1)OCO2	21µM	x	x	12µM	u
O=C1COc2ccc(-c3csc(=Nc4ccc(OC(F)F)cc4)n3CC3CCCO3)cc2N1 (centres undefined)	u	u	u	16µM	u
CC(C)(C)OC(=O)[C@H](CCCCN)NC(=O)c1[nH]cnc1C(=O)N[C@@H](Cc1ccccc1)C(=O)OCc1ccccc1	n	x	x	n	n
COc1ccc(OC)c(CCNC(=O)c2ccc3c(c2)N(Cc2ccc(F)cc2)CCS3)c1	n	n	n	13µM	u
Cc1[nH]c2ccccc2c1/C=N/NC(=S)NC(C)C	n	2.5µM	7.1µM	n	n
COc1cc(C2C(C#N)=C(N)Oc3cc(N)ccc32)cc(OC)c1OC (centres undefined)	1.2µM	n	n	1.2µM	u
O=C(CSc1ncnc2c1nnn2Cc1ccccc1)NC1CCCCC1	u	n	u	23µM	n
O=C(CC(=O)NCCc1ccccc1)NCCc1ccccc1	n	n	n	n	n
COC(=O)c1nc(NC(=S)NC(=O)c2cccs2)sc1C	n	4µM	4.5µM	n	u
C=CCn1c(=S)[nH]c2scc(-c3cccs3)c2c1=O	n	0.63µM	0.79µM	u	u
Cc1ccc(-c2csc(NC(=O)CN3C(=O)CCC3=O)n2)cc1	n	n	n	n	n
O=C(NCc1ccccn1)C1CCN(S(=O)(=O)N2CCC3(CC2)OCCO3)CC1	11.6µM!	n	n	u	n
CC(C)NC(=O)N1CC2(CCN(C(=O)c3ccco3)CC2)C1	x	n	n	x	x
Cc1ccc2oc(=O)c3c4cc(O)c(O)cc4oc3c2c1	x	u	n	x	x
O=c1c2ccccc2ncn1Cc1ccc(Cl)c(Cl)c1	n	n	n	1.2µM	n
SMILES	SW480 rereplic	RORgamma inh	Gal4-VP16 FLuc	MCF10A rerep	ELG1 DNA repair
O=C(O)c1cccc(S(=O)(=O)N(Cc2ccccc2)c2ccc(Cl)cc2)c1	n	n	n	n	n
CCc1ccc(Nc2n[n+](-c3ccccc3)c(/C=C/c3ccccc3)s2)cc1	x	u	n	x	u
COc1ccc(Nc2nc(N3CCCCC3)nc3ccccc23)c(OC)c1	n	n	n	n	23.1µM
c1ccc(CSc2ncnc3sccc23)cc1	n	u	n	n	u
Oc1c(Cl)cc(CN2CCCCC2)c2cccnc12	x	4.5µM	3.5µM	x	u
COc1ccc(C2NCCc3c2[nH]c2ccccc32)cc1COc1ccc(F)cc1 (centres undefined)	u	10µM	8.91µM	18.4µM	u
CCOC(=O)c1c2c3c(cccc3n(C)c1=O)C(=O)c1ccccc1-2	n	n	n	n	u
CN1CCC2(CC1)N=C(c1ccc(F)cc1)C(=S)N2C(=O)c1ccc(C(C)(C)C)cc1	n	12.6µM	u	8.2µM	n
CCN(C(=S)Nc1cccc(C)c1)c1ccccc1	n	16µM	u	n	n
Cc1nn(C)c2nc(NNC(=O)Nc3cc(Cl)nc(Cl)c3)cc(C(C)C)c12	x	n	16µM	x	x
COc1ccc(CCNC(=O)COC(=O)CCC(=O)c2ccc(F)cc2)cc1OC	n	n	n	n	n
COc1ccc(-n2cc(-c3ccccc3)c3c(=O)[nH]cnc32)cc1	n	n	n	n	n
O=C(Nc1ccccn1)C1CCN(c2ncnc3c2nc2n3CCCCC2)CC1	n	n	n	n	2.6µM
O=C(CN1C(=O)NC2(CCCCCC2)C1=O)c1ccc(OC(F)F)cc1OC(F)F	n	x	x	u	n
O=C(NC(=S)N1CCN(c2ccc([N+](=O)[O-])cc2)CC1)c1ccccc1Cl	n	0.45µM	1.4µM	n	u
N#Cc1ccccc1-c1ccc2ncnc(N3CCNCC3)c2c1	x	n	n	x	x
Cc1c(CC(=O)N2CCN(C(=O)C3COc4ccccc4O3)CC2)c(=O)oc2cc(O)c(Cl)cc12 (centres undefined)	u	n	n	n	u
O=C(Cn1cnc2ccccc2c1=O)Nc1ccc(N2CCOCC2)cc1	n	n	n	n	n
O=C(O)CCN1CC2([N+](=O)[O-])CC=C(OCCO)C([N+](=O)[O-])(C1)C2 (centres undefined)	3.7µM	n	n	n	n
CCN(CC)S(=O)(=O)c1ccc(N2CCOCC2)c(NC(=O)Cc2ccccc2F)c1	n	n	n	n	18µM
Cn1c(=O)c2[nH]c(Cc3cccc4ccccc34)nc2n(C)c1=O	n	x	x	n	x
CN1CC(=O)NC1=NC(=O)c1ccc(Cl)c(S(=O)(=O)N2CCCCCC2)c1	n	3.55µM	15.8µM	u	n
C=C(C(C)=O)C(O)c1ccccc1 (centres undefined)	x	n	n	x	x
Cc1noc(C)c1-c1ccc2ncnc(NC(C)c3ccccc3)c2c1 (centres undefined)	x	n	n	x	x
CCC(NC(=O)CNC(=O)CNC(=O)c1ccc(Cl)cc1Cl)c1ccc(C)cc1 (centres undefined)	n	n	n	n	n
SMILES	SW480 rereplic	RORgamma inh	Gal4-VP16 FLuc	MCF10A rerep	ELG1 DNA repair
Cc1ccc(NC(=O)Nc2cnccn2)cc1	n	n	n	n	u
CNC(=O)c1cc(NC(=O)CCn2nc(-c3ccc(C)cc3)c3ccccc3c2=O)ccc1OC	n	n	n	n	u
Cc1ccc(Nc2nc(N)nc(CN3CCN(c4ccccc4)CC3)n2)cc1Cl	n	u	n	18µM	u
Oc1ccccc1-c1nnc(-c2ccc(C(F)(F)F)cc2)o1	n	3.5µM	6.3µM	u	u
Cc1ccc(NC(=O)COC(=O)c2cccc3c2C(=O)c2ccccc2C3=O)c(C)c1	u	n	n	u	10µM
Cc1ccc(C(=O)N[C@H](C(=O)NC2CCCCC2)C(C)C)cc1	n	x	x	n	n
COc1cc(C2C3=C(COC3=O)OC(C)(C)Oc3cc4c(cc32)OCO4)cc(OC)c1OC (centres undefined)	1.2µM	x	x	1.2µM	x

Bioassay records (PubChem)
